Compound activity: PubChem, National Center for Advancing Translational Sciences (NCATS)
This is a sample that favours compounds with a hit; in the whole collection about 19% have one here.
TDP1 inh – inhibitors of human tyrosyl-DNA phosphodiesterase TDP1 | Q9NUW8 | Potency, µM (highest dose often 130 µM), usual class: inhibitors | recombinant TDP1, AlphaScreen DNA substrate cleavage | 350,000 compounds, 0.28% hits | AID 485290; note: nearly all actives have a fitted effect of over 40% in size
Target sequence (Q9NUW8 whole entry, looked up): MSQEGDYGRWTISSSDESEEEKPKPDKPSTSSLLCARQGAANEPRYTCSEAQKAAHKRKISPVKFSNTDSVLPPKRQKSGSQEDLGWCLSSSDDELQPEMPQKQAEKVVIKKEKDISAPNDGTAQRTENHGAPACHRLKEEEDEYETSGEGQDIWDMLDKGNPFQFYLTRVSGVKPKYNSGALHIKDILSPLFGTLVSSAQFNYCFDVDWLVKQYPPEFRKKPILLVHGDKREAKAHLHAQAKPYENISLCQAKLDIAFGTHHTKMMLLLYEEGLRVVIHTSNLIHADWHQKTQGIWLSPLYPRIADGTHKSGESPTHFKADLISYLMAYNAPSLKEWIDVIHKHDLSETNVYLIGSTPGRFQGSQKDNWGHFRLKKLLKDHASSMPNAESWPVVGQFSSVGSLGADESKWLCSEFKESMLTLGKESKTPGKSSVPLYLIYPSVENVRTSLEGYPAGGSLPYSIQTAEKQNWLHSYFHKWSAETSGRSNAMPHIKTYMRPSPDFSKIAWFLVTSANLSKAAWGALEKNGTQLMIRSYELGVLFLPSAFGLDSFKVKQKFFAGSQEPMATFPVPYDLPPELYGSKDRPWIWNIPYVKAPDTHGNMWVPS
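Recombinant E. coli-expressed Tdp1 (1 nM) preincubated with compound 15 min at RT, then 5'-biotin/3'-phosphotyrosine-FITC DNA substrate (15 nM) added for 5 min. AlphaScreen beads (10 ug/ml) added, 10 min RT; tyrosine-FITC cleavage read as signal loss.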
IL-1B inflam inh – inflammasome signaling inhibition, IL-1 beta readout; 360,000 compounds, 4.7% hits; activity change, % at 57.5 µM; THP-1 LPS/ATP IL-1B secretion, AlphaLISA, 16 h; hits give low values; AID 743279; in the data active = activity change below about -50%; inconclusive = mostly about -30% to -49%
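Secreted IL-1B measured by AlphaLISA bead assay after 16 h compound exposure of THP-1 cells; compounds (final up to 57.5 uM) added 1 h before LPS (250 ng/mL) and ATP (1.25 mM) stimulation; lower signal means less secretion.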
TGFb inhibitor – TGF-b pathway inhibition; HepG2 CAGA-GFP TGF-b/SMAD3 reporter, GFP fluorescence, 18 h; TGF-beta stimulated, 500 pg/mL final; Potency, µM (top dose mostly 46.1 µM), hits mostly inhibitors; 410,000 compounds, 1.2% hits; note: nearly all actives have a fitted effect of over 65% in size
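GFP signal (ex488/em500-530) from TGF-beta-stimulated HEPG2 CAGA-GFP cells, 500 pg/mL final, 18 h at 37 degrees C in DMEM plus 1% FBS, normalized to unstimulated and DMSO-stimulated controls.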
HepG2 viability – HepG2 cytotoxicity, counter-screen for TGF-b inhibitors; HepG2 CAGA-GFP viability, ATP luminescence, 18 h; Potency, µM (top dose mostly 46.1 µM), actives largely listed as cytotoxic; 410,000 compounds, 0.76% hits
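HepG2 CAGA-GFP cells (1000/well, DMEM with 1% FBS) received compound, then TGF-beta at 500 pg/mL final, and were incubated 18 hours at 37 degrees C. Viability was read by CellTiter-Glo luminescence. Media-only wells were set as complete cell-killing and DMSO as no toxicity.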
DT40 TDP1 no CPT – qHTS for Inhibitors of human tyrosyl-DNA phosphodiesterase 1 (TDP1): qHTS in cells in absence of CPT | DT40 Tdp1-/- hTDP1 cells, no CPT, ATP luminescence, 48 h | Potency, µM (top dose mostly 46.2 µM), actives largely listed as inhibitors | 420,000 compounds, 15% hits; note: nearly all actives have a fitted effect of over 55% in size
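A cellular qHTS used chicken DT40 cells lacking endogenous Tdp1 but carrying stably transfected human TDP1. Compounds were applied without camptothecin, and cell growth kinetics were judged by ATP-dependent luminescence after ≥48 hr.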
TDP1 cell CPT – DT40-hTDP1 cell growth loss with CPT; AID 686979; 420,000 compounds, 12% hits; Potency, µM (titrated, usually from 46.2 µM), actives largely listed as inhibitors; chicken DT40 Tdp1-/-;hTDP1 cells + 20 nM CPT, ATP luminescence, 48 h; note: nearly all actives have a fitted effect of over 55% in size
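Chicken DT40 Tdp1-/- cells complemented with human TDP1, 400 cells/well, exposed to compounds plus 20 nM camptothecin for at least 48 h at 37 C; viability read as ATP content by CellTiter-Glo luminescence.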
Numbers stand for hits; - = inactive; ? = inconclusive; . = no result shown; [ ] = dose if it differs, or a comment. Unless noted, calls come from the whole dose curve; as a rule, active = well fitted curve in the direction sought with a large enough effect; inconclusive = small, poorly fitted or top-dose-only effect, or another doubt; inactive = no such curve, though single readings can be large; an effect the other way counts as inactive or inconclusive.

SMILES	TDP1 inh	IL-1B inflam inh	TGFb inhibitor	HepG2 viability	DT40 TDP1 no CPT	TDP1 cell CPT
O=C(NCc1cccc(Cl)c1)c1ccc2nc(N3CCCCC3)sc2c1	-	.	-	-	?	?
CCOC(=O)C1CCc2c(ccc3ccccc23)N1CCC#N (stereo not drawn)	.	-	-	-	?	?
COc1cc(CCC(=O)Nc2c(C(=O)N3CCN(c4ccccc4)CC3)oc3ccccc23)on1	-	-61	-	-	16µM	?
COc1ccc2[nH]c(C(=O)N/N=C/c3ccccc3OC)cc2c1	.	-	-	-	9.2µM	7.3µM
Cc1ccc(-c2nc3nc(C)cc(N4CCN(c5cccc(C)c5C)CC4)n3n2)cc1	-	.	-	-	-	-
COc1ccccc1NC(=O)N1CCOCC1	.	-	-	-	-	-
CCC1(c2ccccc2)NC(=O)N(CC(=O)Nc2cc(S(=O)(=O)N3CCCCC3)ccc2OC(C)C)C1=O (stereo not drawn)	.	?	-	-	?	23µM
COc1ccc(NC(=O)c2cccc3ccccc23)cc1OC	.	?	-	-	-	-
CCc1ccc(CNC(=O)CCN2C(=O)COc3ccccc32)cc1	-	.	-	-	?	-
CC(C)CCCN1C(Nc2ccccc2)=NC[C@@H]1C	.	-	-	-	-	?
CN(CC(=O)Nc1ccc(N2CCOCC2)cc1)C(=O)CCCOc1ccc(Cl)cc1Cl	-	-	?	-	?	9.2µM
COc1ccccc1CNC(=O)C1(C)CCN1Cc1ccc(OC(F)(F)F)cc1 (stereo not drawn)	.	-	?	-	?	16µM
Cc1cc(C)n(CCC(=O)N/N=C/c2ccccc2O)n1	-	-	-	-	12µM	12µM
O=S1(=O)C2CC3C=CC2(CN1Cc1cccc(F)c1)O3 (stereo not drawn)	-	.	-	-	.	.
O=C(COc1ccccc1Cl)NNC(=O)Cn1[nH]c(=O)c2ccccc2c1=O	-	-	-	-	?	9.2µM
COCCNC(=O)CN(C(=O)CCC(=O)Nc1ccccn1)c1cc(C)ccc1C	-	-	-	-	-	-
Nn1c(SCC(=O)Nc2ccc3c(c2)OCCO3)nnc(CCC(=O)O)c1=O	-	-	-	-	?	21µM
CCc1cccc(NC(=O)Cn2c(=O)n(-c3cccc(Cl)c3)c(=O)c3c2c2cc(C)ccc2n3C)c1	-	.	-	-	-	-
Cc1cc(/C=C(/C#N)c2nc3ccccc3[nH]2)c(C)n1-c1cccc([N+](=O)[O-])c1	-	-62	-	-	13µM	16µM
CC1(C)CC(=O)C(C(C2=C(O)CC(C)(C)CC2=O)c2cccs2)C(=O)C1 (stereo not drawn)	-	-96	?	-	?	?
Cc1cc(C)n2nc(C(=O)OCC(=O)NCc3ccc(Cl)cc3)nc2n1	-	-	-	-	-	-
O=C1C=C(c2cccc3c2sc2ccccc23)C[C@@H](c2ccc(F)cc2)C1	-	-	-	-	?	?
COc1ccccc1C(=O)Nc1nc2ccccc2[nH]1	-	-	-	2.8µM	1.8µM	4.6µM
Oc1ccc(C(=S)N2CCCCCC2)cc1	-	-	-	-	-	-
Cc1nnc(SCC(=O)N2CCCC2)n1-c1ccc(F)cc1	.	-	-	4.5µM	-	-
Cc1cc(C)c2c(CC(=O)Nc3ccc(S(=O)(=O)Nc4ncccn4)cc3)coc2c1	-	.	-	-	-	-
